PP5 inh = inhibitors of human protein phosphatase 5 (PP5) | P53041 | purified PP5c, OMFP substrate fluorescence | inhibition, % at 6.7 µM | 0.18% of 320,000 active | AID 1987;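 active = inhibition above the campaign's mean inhibition across all tested compounds plus 3 SD, cut at about 9.5% in these data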
PP1 counter = counter-screen for PP5 inhibitors: inhibitors of human PP1-alpha; P62136; purified PP1alpha, OMFP fluorescence; inhibition, % at 6.7 µM; 0.9% of 320,000 active; AID 2235;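 active = inhibition above the mean inhibition of all tested compounds plus 3 SD, computed separately for each screening campaign, cut at about 15% in these data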
PREPL inh = inhibits the human prolyl oligopeptidase-like enzyme. Q4J6C6. AID 2751. inhibition, % at 5.96 µM. recombinant PREPL, fluorescence polarization activity-based probe. 0.68% of 320,000 active; in the data active = inhibition above about 43%
ANO1 activ = activators or potentiators of mouse TMEM16A chloride channel | AID 623877 | Q8BHY3 | HEK293 TMEM16A/YFP-H148Q/I152L, iodide quench fluorescence; active compounds read low | 0.3% of 340,000 active | B-score at 10 µM;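 active = fluorescence-ratio B-score plate-corrected deviation score at least 3 library SD below zero, with starting fluorescence score within 5 deviations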;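 note: channel opened by trigger with iodide after compound preincubation; score built on the fluorescence ratio of max minus min over baseline; more negative score means more quench and so TMEM16A activation or potentiation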
FID counter = fluorescent intercalator displacement, NS3 helicase counter-screen. DNA fluorescent intercalator displacement, fluorescence. inhibition, % at 7.9 µM. 0.17% of 290,000 active; in the data active = inhibition above about 37%;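 note: higher means more ethidium bromide displaced from hairpin DNA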
TMEM16A inh = inhibitors of mouse TMEM16A calcium-activated chloride channel | HEK293 TMEM16A/YFP iodide influx fluorescence, ionomycin | normalized B-score (activity score, 25-100; higher = stronger inhibition) at 10 µM | 1.2% of 310,000 active | AID 588511;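 active = ratio plate-corrected score three or more library SD toward inhibition, starting fluorescence score within five deviations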;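 note: score derived from kinetic fluorescence span divided by baseline fluorescence per well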
PP1 inh confirm = confirmation of human PP1 phosphatase inhibitors; 52% of 1,900 active; AID 2358; inhibition, % at 6.7 µM; shares compounds with PP1 counter; purified PP1alpha, OMFP substrate fluorescence;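 active = mean PP1 inhibition above a set limit taken from the earlier primary screen, cut at about 15% in these data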
PP5 counter = counter-screen for PP1 inhibitors: human PP5 phosphatase inhibition; inhibition, % at 6.7 µM; 4% of 1,900 active; AID 2360; shares compounds with PP1 counter; purified PP5c, OMFP fluorescence;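 active = mean PP5 inhibition over triplicate wells above about 9.5% taken from the earlier PP1 screen, limit read from the data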
Hits are given with their value; n = inactive; x = not tested or not shown. In the library only some 2.7% were active in any assay of this set; here they are far more common.

SMILES | PP5 inh | PP1 counter | PREPL inh | ANO1 activ | FID counter | TMEM16A inh | PP1 inh confirm | PP5 counter
COC(=O)C1CCN(C(=O)Nc2ccccc2)CC1 | n | n | n | n | n | n | x | x
N=c1c(C(=O)NCc2ccco2)cc2c(=O)n3ccccc3nc2n1Cc1ccc(Cl)cc1 | n | 18 | n | n | n | n | n | n
CCOC(=O)Cc1csc(NC(=O)c2sc3nc4cc(C)ccc4cc3c2N)n1 | n | 28 | n | n | n | n | 33 | n
Cc1cc(NC(=O)Cc2cccs2)no1 | n | 28 | n | n | n | n | n | n
CCc1nnc2n1N=C(c1ccc(-c3cc(Cl)ccc3Cl)o1)CS2 | n | 23 | n | n | n | n | n | n
CC(C)(C)C(=O)N1CCN(c2ccc([N+](=O)[O-])c(-n3nc(-c4ccccc4)c4ccccc4c3=O)c2)CC1 | n | 22 | n | n | n | n | n | n
CCOP(=O)(c1ccc(N(C)C)cc1)C(O)c1ccc(OC)cc1 (stereo unspecified) | n | n | n | n | n | n | x | x
CCOC(=O)c1sc(=S)n(C)c1NC(=O)c1ccc(OC)cc1 | n | n | n | n | n | n | x | x
CCOC(=O)C1(Cc2cccc(OC)c2)CCN(Cc2ccccc2)CC1 | n | n | n | n | n | n | x | x
O=S(=O)(Nc1cccc(-c2ccc(N3CCCCCC3)nn2)c1)c1cccc(F)c1 | n | 18 | n | n | n | n | n | n
O=C(O)CN1C(=O)/C(=C\c2ccccc2OCc2ccc(Cl)cc2Cl)SC1=S | n | 24 | n | n | n | n | 21 | n
Cc1cccc(NC(=O)/C(=C/c2cccc([N+](=O)[O-])c2)NC(=O)c2cccs2)c1 | n | 18 | n | n | n | n | n | n
CCc1nnc(NC(=O)c2ccc(S(=O)(=O)N(CC(C)C)CC(C)C)cc2)o1 | n | 25 | n | n | n | n | 30 | n
CCn1cc(C(=O)NCc2ccco2)c(=O)c2cc(S(=O)(=O)N3CCc4ccccc4C3)ccc21 | n | 19 | n | n | n | n | 18 | n
CCCCn1c(N)c(N(CCOC)C(=O)CN(C)CC(=O)Nc2ccc(Cl)c(Cl)c2)c(=O)[nH]c1=O | x | x | n | n | x | x | x | x
O=C(CSc1nc2ccsc2c(=O)n1CC1CCC(C(=O)O)CC1)c1ccc(Cl)cc1 (stereo unspecified) | n | 20 | n | n | n | n | n | n
c1cc2ccc3ccc(-n4cnnn4)c4ccc(c1)c2c34 | n | 20 | n | n | n | n | 23 | n
Cc1cc(N/N=C/c2ccccc2[N+](=O)[O-])nc(-n2nc(C)cc2C)n1 | n | n | n | n | n | n | x | x
CCn1cc(C(=O)NCc2ccco2)c(=O)c2cc(F)c(N3CCN(C(=O)c4ccco4)CC3)cc21 | n | 18 | n | n | n | n | n | n
N#Cc1c(C(F)(F)F)cc(-c2ccc(F)cc2)[nH]c1=O | n | n | n | n | n | n | x | x
Cc1ccc(-n2nc3ccc(NC(=O)/C=C/c4ccco4)cc3n2)cc1 | n | 19 | n | n | n | n | n | n
CC(C)(C)C(=O)Nc1ccccc1C(=O)NCCC(=O)Nc1ccccc1 | n | n | n | n | x | n | x | x
C=C(C)C(=O)Nc1cccc(C2=NOC3(C2)C[C@@H](C(N)=O)N(C(=O)c2ccc(OC)cc2)C3)c1 (stereo partly specified) | n | 18 | n | n | x | n | n | n
COc1ccc(N2CCN(c3ccc(NC(=O)/C=C\C(=O)O)cc3)CC2)cc1 | n | 20 | n | n | n | n | n | n
CN(C(=O)CSc1nc2c(c(=O)[nH]1)CCC2)c1ccccc1 | n | n | n | n | n | n | x | x
SMILES | PP5 inh | PP1 counter | PREPL inh | ANO1 activ | FID counter | TMEM16A inh | PP1 inh confirm | PP5 counter
COc1ccc2c(c1)c(CC(=O)Nc1cc(C)ccc1C)c(C)n2C(=O)c1ccc(Cl)cc1 | n | n | n | n | n | n | x | x
CC(C)(C)c1cc(-c2ccccc2)n[nH]1 | n | n | n | n | n | n | x | x
CCC(=O)c1ccc(OCC(O)CN2CCN(S(=O)(=O)c3ccc(NC(C)=O)cc3)CC2)cc1 (stereo unspecified) | n | n | n | n | n | n | x | x
CC(C(=O)NC(C)(C)C)N(Cc1cccs1)C(=O)CCN1CCc2ccccc21 (stereo unspecified) | n | n | n | n | n | n | x | x
Cc1c(NS(=O)(=O)c2ccc3c(c2)c(=O)n(C)c(=O)n3C)c(=O)n(-c2ccccc2)n1C | n | 36 | n | n | n | n | n | n
c1ccc(N(c2ccccc2)c2nc(-n3ccnc3)nc(-n3ccnc3)n2)cc1 | n | 50 | n | n | n | n | 50 | n
Cc1ccc(NC(=O)CN(C)C(=O)C2CCC2)cc1 | x | x | x | n | x | x | x | x
CC1(C)Cc2ccccc2-c2nnc(SCc3ccccc3)n21 | n | n | n | n | n | n | x | x
O=C(NCc1cccnc1)/C(=C/c1ccc(-c2cccc(Cl)c2)o1)S(=O)(=O)c1ccccc1 | n | n | n | n | n | n | x | x
CCOc1cccc(/C=N/Nc2ccc(S(=O)(=O)N(CC)CC)cn2)c1O | n | 31 | n | n | n | n | 33 | n
CCOc1cc(C=O)ccc1OS(=O)(=O)c1ccc(NC(C)=O)cc1 | n | n | n | n | n | n | x | x
CCOC(=O)c1cc(-c2cccs2)nc2c1c(C)nn2-c1ccccn1 | n | 23 | n | n | n | n | 25 | n
CC(Oc1ccccc1)C(=O)N=Nc1c(O)[nH]c2ccc(Br)cc12 (stereo unspecified) | n | 18 | n | n | n | n | n | n
CCC(C)(C)NC(=O)CN(C(=O)C(=O)Nc1ccc2c(c1)OCCO2)N1CCOCC1 | n | n | n | n | n | n | x | x
CC(=O)Nc1ccccc1OCC(=O)NCCC1=CCCCC1 | n | n | n | n | n | n | x | x
CC(=O)Cc1nsc(NC(=O)c2ccc(Br)o2)n1 | n | n | n | n | n | n | x | x
O=C1c2cccc3c(Cl)ccc(c23)C(=O)N1O | n | 38 | n | n | n | n | 30 | n
OCCN(Cc1cccnc1)Cc1ccccn1 | x | x | x | n | x | x | x | x
O=c1cc(-c2ccccc2)cc(-c2ccccc2)n1O | n | 20 | n | n | x | n | n | n
Cc1[nH]c2ccccc2c1C(=O)C(C)OC(=O)C1CCC1 (stereo unspecified) | n | 28 | n | n | x | n | n | n
CN(c1ccccc1)S(=O)(=O)c1ccc(C(=O)Nc2nnc(C3=COCCO3)o2)cc1 | n | 26 | n | n | n | n | 15 | n
O=C(CSc1nn(-c2ccccc2)c(=S)s1)Nn1cnnc1 | n | n | n | x | n | n | x | x
CCNS(=O)(=O)c1ccc2nc(NC(=O)/C=C/c3cc(OC)c(OC)c(OC)c3)sc2c1 | n | 21 | n | n | n | n | 20 | n

From PubChem
